Assay results: PubChem BioAssay AID720513 (Broad Institute, 2013)
Out of some 2,100 compounds screened, about 480 (23%) were called active. Roughly 5% stayed inconclusive and do not appear here.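 The calls were made as follows: active = fitted curve reaches 40% activation at or below the top valid concentration, in every replicate test; inconclusive = replicate tests disagree on the call; inactive = the rest, including activity in the opposite direction.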 These entries were drawn from the full list. Entries with a potency or affinity are not part of this list.

Test: activators raising PGC1a acetylation in cells, dose response, cell-based, cherry-picked samples, set 6 (AID 720513);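 also: cells made to overexpress flag tagged PGC1a plus GCN5 acetyltransferase by viral infection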
Details: U2OS PGC1a acetylation AlphaLISA, overnight, 0 = neutral, -100 = inhibitor control; series mostly up to 19.5 µM

outcome, inactive:
O=C(NNS(=O)(=O)c1ccc(F)cc1)c1ccc(S(=O)(=O)N2CCCCC2)cc1
N#CC1(NC(=O)Cn2ncc(Cl)c(Cl)c2=O)CCCCC1
C#CCN(C[C@@H]1[C@@H](OC(=O)NCCCCCC)[C@@H](OC(=O)NCCCCCC)Cn2c(=O)ccc(=O)n21)S(=O)(=O)c1ccc(C)cc1
CO[C@H]1CN(C)C(=O)c2ccc(NS(=O)(=O)c3ccccc3)cc2OC[C@H](C)N(C(=O)NC(C)C)C[C@@H]1C
CCN(CC)S(=O)(=O)c1ccc(C(=O)Nc2cc(S(=O)(=O)N3CCOCC3)ccc2O)cc1
CCN(CC)c1ccc(S(=O)(=O)N2CCOCC2)cc1NC(=O)Cn1nc(C)c([N+](=O)[O-])c1C
O=C(Nc1cc(S(=O)(=O)N2CCOCC2)ccc1Cl)c1cc([N+](=O)[O-])ccc1Cl
O=C(Cn1cc(C(F)(F)F)ccc1=O)Nc1cc(S(=O)(=O)N2CCOCC2)ccc1Cl
Cc1nn(CCCC(=O)O)c(C)c1[N+](=O)[O-]
CCC(=O)NC1(Cc2ccc(O)cc2)CCCCC1
COCCNC(=O)CN(C(=O)CCC(=O)Nc1ccccn1)c1ccc(OC)cc1
CCN(CC)CCNc1ccc(C)c2sc3ccc(O)cc3c(=O)c12
Cc1cccc(CCN(CC(=O)NC(C)(C)C)C(=O)c2csnn2)c1
Cc1ccc(S(=O)(=O)N(C)C[C@H]2Oc3cc(C#Cc4ccncc4)ccc3S(=O)(=O)N([C@H](C)CO)C[C@H]2C)cc1
C[C@@H]1CN([C@@H](C)CO)S(=O)(=O)c2ccc(C3=CCCCC3)cc2O[C@H]1CN(C)C
COc1ccc(S(=O)(=O)N(C)C[C@@H]2Oc3cc(C#CC4CC4)ccc3S(=O)(=O)N([C@H](C)CO)C[C@H]2C)cc1
Cc1ccc(S(=O)(=O)N(C)C[C@@H]2Oc3cc(C#Cc4ccncc4)ccc3S(=O)(=O)N([C@@H](C)CO)C[C@H]2C)cc1
C[C@H]1CN([C@@H](C)CO)S(=O)(=O)c2ccc(C3=CCCC3)cc2O[C@@H]1CN(C)C
Cc1ccc(S(=O)(=O)N(C)C[C@@H]2Oc3cc(C#Cc4ccncc4)ccc3S(=O)(=O)N([C@H](C)CO)C[C@H]2C)cc1
COc1ccc(S(=O)(=O)N(Cc2cc3ccc(OC)cc3[nH]c2=O)CC2COCCO2)cc1 (configuration not stated)
Cn1c2c(c(=O)n(C)c1=O)C(c1cccc(F)c1)C(C#N)=C(N)O2 (configuration not stated)
Cc1ccc(S(=O)(=O)N(C)C[C@H]2Oc3ccc(NC(=O)CCC(F)(F)F)cc3C(=O)N([C@H](C)CO)C[C@@H]2C)cc1
CCOC(=O)c1ccc(N2C(=O)CC(N3CCC(O)(c4ccc(Br)cc4)CC3)C2=O)cc1 (configuration not stated)
Cn1ncc2c(O/N=C(\N)c3ccc(C(F)(F)F)cc3)ncnc21
CC(C)OC(=O)CSc1nc2cccnc2n1-c1ccc(F)cc1
CCOC(=O)CSc1nc2cc3c(cc2cc1C#N)OCCO3
O=C(/C=C/c1ccc(F)cc1)NNC(=O)CCN1CCN(Cc2ccccc2)CC1
Cc1[nH]c(=O)c(C(=O)/C=C/c2ccccc2)c2c1CCCC2
CC(=O)N1CCN(C(C)=O)C1c1ccccc1
O=S(=O)(Nc1ccccn1)c1ccc(-n2cccn2)cc1
CC1CCN(C(=O)COC(=O)c2ccc(Br)o2)CC1
CCOc1ccc(S(=O)(=O)N(C)c2ccc(OCC(=O)N3c4ccc(C)cc4C4CN(C)CCC43)cc2)cc1 (configuration not stated)
COc1ccc(OC)c(CNS(=O)(=O)c2cc(-c3cc(C)no3)ccc2OC)c1
CN(C[C@H]1N[C@@H](CO)[C@@H]1c1ccc(C2=CCCC2)cc1)C(=O)c1ccc(F)cc1
CN1OC[C@@H]2CN(S(=O)(=O)c3cccc4ccccc34)[C@H](c3ccc(N4CCCCC4)cc3)C[C@@H]21
Cc1cc(C)nc(N2CCC(C(=O)NCc3ccco3)CC2)n1
CC(C)CC(OC(=O)c1cccs1)C(=O)NCc1ccco1 (configuration not stated)
Cc1ccc(C)n1-c1ccc(-c2nnco2)cc1
COc1ccc2c3c(n(C)c2c1)[C@H](CO)NCC31CCN(Cc2cc(-c3ccccc3)on2)CC1
COc1ccc2c3c([nH]c2c1)[C@@H](CO)N(C(=O)c1ccccc1)CC31CCN(S(=O)(=O)c2cccs2)CC1
CCN(CC)Cc1c(O)ccc2c([N+](=O)[O-])c(C)n(-c3ccc(OC)cc3)c12
CCOC(=O)CN1C(=O)C(Sc2n[nH]c(-c3ccc(C)cc3)n2)CCc2ccccc21 (configuration not stated)
O=C1c2ccc(-c3ccc4c(c3)C(=O)N(CCCO)C4=O)cc2C(=O)N1CCCO
CNC[C@H]1Oc2ncc(C#CC3CCCCC3)cc2C(=O)N([C@H](C)CO)C[C@H]1C
COc1cccc(OCc2nnc(SCC(=O)OCc3ccccc3)o2)c1
O=C(Cn1cnc2c(nnn2Cc2ccc(Cl)cc2)c1=O)c1ccccc1
COc1ccc(CN(C)C[C@@H]2Oc3ccc(NS(=O)(=O)c4c(C)noc4C)cc3C(=O)N([C@H](C)CO)C[C@H]2C)cc1
Cc1cc(C)cc(N(CC(=O)Nc2c(C)n(C)n(-c3ccccc3)c2=O)S(C)(=O)=O)c1
C[C@@H]1CN([C@H](C)CO)C(=O)CCCn2nncc2CO[C@H]1CN(C)S(=O)(=O)c1cn(C)cn1
CN(Cc1ccccc1)C(=O)c1ccc2c(c1)NC(=O)C(N1CCOCC1)S2 (configuration not stated)
CCCOc1ccccc1C1C(C(=O)OC)=CN(C(C)C)C=C1C(=O)OC
CN(c1cccc(NS(=O)(=O)c2cccs2)c1)S(C)(=O)=O
CC(=O)c1ccccc1-c1csc2ncnc(Sc3nnnn3C)c12
CCn1c(CNc2ccc(C)cc2)nnc1SCC(N)=O
Cc1[nH]nc2ncc(C(=O)c3ccccc3O)cc12
Cn1c(SCc2ccon2)nc2ccccc2c1=O
CNC[C@@H]1OCCCC[C@H](C)Oc2ccc(NS(=O)(=O)c3cccs3)cc2C(=O)N([C@H](C)CO)C[C@@H]1C
